# Out of some 16,000 compounds screened, about 5,800 (36%) were called active. Roughly 23% stayed inconclusive and do not appear here. Calls follow the shape of the dose curve; as a rule, active = well fitted curve in the direction sought with a large enough effect; inconclusive = small, poorly fitted or top-dose-only effect, or effect the other way; inactive = no such curve, though single readings can be large or run the other way. The list shows a part of the results.
# Target: Cytochrome P450 2C19 (Homo sapiens) (UniProt P33261)
# Experiment: Cytochrome panel assay with activity outcomes
# Conditions: recombinant CYP, pro-luciferin dealkylation, luminescence, p450-cyp2c19; series mostly up to 57.1 µM; activity, negative = inhibition: at the top concentration
# % is scaled to controls: 0 for no effect and ±100 for the full control effect.
# Cytochrome P450 2C19 (Homo sapiens), sequence (P33261 whole entry, looked up): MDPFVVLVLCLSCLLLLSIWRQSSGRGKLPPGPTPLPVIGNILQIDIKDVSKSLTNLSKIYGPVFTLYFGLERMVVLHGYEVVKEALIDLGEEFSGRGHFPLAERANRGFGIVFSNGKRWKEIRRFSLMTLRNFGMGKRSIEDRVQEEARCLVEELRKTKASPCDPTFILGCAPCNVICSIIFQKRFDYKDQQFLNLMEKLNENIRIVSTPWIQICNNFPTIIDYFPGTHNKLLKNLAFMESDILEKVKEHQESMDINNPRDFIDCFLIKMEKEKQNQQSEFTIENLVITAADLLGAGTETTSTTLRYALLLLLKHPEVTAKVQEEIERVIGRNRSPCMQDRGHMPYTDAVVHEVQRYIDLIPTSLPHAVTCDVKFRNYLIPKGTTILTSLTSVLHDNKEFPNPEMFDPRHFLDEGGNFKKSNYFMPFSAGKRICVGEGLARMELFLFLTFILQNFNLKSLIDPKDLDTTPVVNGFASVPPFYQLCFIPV
SMILES,"activity, negative = inhibition",AC50
O=c1c(-c2cc(F)cc(F)c2)nc2cnc(N3CCOCC3)nc2n1C1CC1,24.5% (inactive),
CCCn1nc(C(=O)NCC(C)(C)N2CCOCC2)c2ccccc2c1=O,,17.8 µM (active)
CCOC(=O)N1CCN(C(=O)CCn2nc(-c3ccccc3)ccc2=O)CC1,31% (inactive),
O=C(O)/C=C\C(=O)Nc1ccc2c(c1)-c1ccccc1C2,-24.1% [at 11.4 µM] (inactive),
COC(=O)c1ccc(C2C(Oc3ccccc3)C(=O)N2CCc2ccc(OC)c(OC)c2)cc1 (stereo unspecified),,1.58 µM (active)
CC(C)(C)NCC[C@@H](O)c1cc(C(F)(F)F)nc2c(C(F)(F)F)cccc12,-11% [at 11.4 µM] (inactive),
O=C(N/N=C/c1ccc(O)cc1)c1csc2ccccc12,,14.1 µM (active)
CCN(CC(=O)Nc1ccc([N+](=O)[O-])cc1OC)c1ccccc1,,5.62 µM (active)
Cc1cnc(CNc2ncnc3ccc(-c4ccccc4C)cc23)cn1,,15.8 µM (active)
O=C(NCCOC12CC3CC(CC(C3)C1)C2)c1cccc(Br)c1,,0.891 µM (active)
COc1ccc(Cc2ccccc2C(=O)O)c2ccccc12,12.2% [at 11.4 µM] (inactive),
CCn1c2ccccc2c2cc(/C=N/n3cn[nH]c3=S)ccc21,,3.55 µM (active)
CC(=O)O[C@]1(C)N=NC2(CCCCC2)O1,5.37% [at 11.4 µM] (inactive),
CCOc1ccccc1NC(=O)C1Cc2ccccc2CN1S(C)(=O)=O (stereo unspecified),,7.94 µM (active)
O=C(O)CN(CCOCCOCCN(CC(=O)O)CC(=O)O)CC(=O)O,9.23% (inactive),
FC(F)(F)c1nc(N2CCCC2)ncc1-c1nnnn1-c1ccccc1,,0.631 µM (active)
Cc1nc2c(ccc3nc(NC(=O)c4ccc5c(c4)OCCO5)sc32)s1,,2.51 µM (active)
O=C1COc2ccccc2CN1,-13.1% (inactive),
CC(C)c1ccc(OCc2ccc(C(=O)N3CCN(c4ccccn4)CC3)cc2)cc1,,11.2 µM (active)
O=S(=O)(c1ccccc1)N1CCC2(CCCN(c3cccc(-c4ccccc4)c3)C2)CC1,-6.1% (inactive),
N[C@@H](C(=O)O)c1cc(O)ccc1Cl,-10% (inactive),
CCOc1nc(NCCc2ccc(OC)c(OC)c2)nc(NC(C)(C)CO)n1,,6.31 µM (active)
CC(C)[C@H](CO)Nc1nc(Nc2cc(N)cc(Cl)c2)c2ncn(C(C)C)c2n1,-37.3% (inactive),

SMILES,"activity, negative = inhibition",AC50
COc1ccc2[nH]cc(CCNc3cc(-c4cccnc4)ncn3)c2c1,,25.1 µM (active)
CC(C)(C)C(=O)OCOC(=O)[C@@H]1N2C(=O)[C@@H](NC(=O)[C@H](N)c3ccccc3)[C@H]2SC1(C)C,-7.95% [at 25.6 µM] (inactive),
COC(=O)C(NNc1ccccc1)(NC(=O)c1ccccc1F)C(F)(F)F (stereo unspecified),,2.24 µM (active)
CNc1cc(-c2ccccc2C(F)(F)F)ncn1,-43.7% (inactive),
O=C(Cn1nc(C(F)F)cc1C(F)F)N/N=C/c1ccc2c(c1)OCO2,,1.58 µM (active)
COC(=O)c1ccc2ccn(CC(=O)NC3CCCCC3)c2c1,,1.58 µM (active)
COC(=O)CN(c1ccccn1)S(=O)(=O)c1ccccc1,-7.88% (inactive),
Cc1noc(C)c1-c1nccc(N(C)Cc2ccco2)n1,,1 µM (active)
O=C(CC(=O)N/N=C\c1c(Cl)cccc1Cl)NCc1ccccc1,,2.51 µM (active)
CCOc1ccc(C2=Nn3c(nnc3-c3ccco3)SC2)cc1,,3.16 µM (active)
Nc1ccccc1SCc1csc(-c2ccc(Cl)cc2)n1,,0.501 µM (active)
CCSc1nc2c(c(=O)[nH]1)C(c1ccccn1)C1=C(CC(C)(C)CC1=O)N2 (stereo unspecified),-2.31% (inactive),
NC[C@H](O)C1CCCCCCC1,7.64% (inactive),
CC(=O)OC[C@H]1O[C@@H](O/N=C(\C)CCC(=O)OC[C@@H]2O[C@H](C#Cc3ccccc3)C=C[C@@H]2Oc2ccc(C)cc2)[C@H](OC(C)=O)[C@@H](OC(C)=O)[C@H]1OC(C)=O,-18.3% [at 11.4 µM] (inactive),
Cc1ccc(Nc2nc(-c3sc(NC(=O)c4cccc(Cl)c4)nc3C)cs2)cc1,,1.41 µM (active)
CCOc1cc(CNc2ccc(OC)cc2)cc(Br)c1OCC(=O)NC(C)(C)C,,5.62 µM (active)
NC(=O)CSc1nc2sc(-c3ccccc3)cc2c(=O)n1N,,15.8 µM (active)
O=[N+]([O-])c1cccc(-c2nc(-c3cccs3)c(-c3cccs3)[nH]2)c1,,3.16 µM (active)
CN(C)S(=O)(=O)c1nc(Cl)c2[nH]cnc2n1,24.6% [at 11.4 µM] (inactive),
COc1cc(C(=O)NCc2cccc3ccccc23)cc(Cl)c1OC,,3.16 µM (active)
O=C(Oc1ccccc1)N1CCC2(CC1)CN(c1ncccn1)C2,-27.7% (inactive),
O=C(NCCNS(=O)(=O)c1ccc(Cl)cc1)c1cc(OCC(F)(F)F)ccc1OCC(F)(F)F,,2.51 µM (active)
Cc1cc2ccccc2c(=O)n1CC(=O)NCC(=O)N1CCCC1,-15.6% (inactive),

SMILES,"activity, negative = inhibition",AC50
O=C(CC(c1ccccc1)c1ccccc1)Nc1ccc2c(c1)OCCO2,,2.82 µM (active)
Cc1nnc(NC(=O)c2oc3c(ccc4ccccc43)c2C)s1,,10 µM (active)
O=C(Cn1cnc([N+](=O)[O-])c1)NCc1ccc(F)cc1,,inactive
COc1cc(C(=O)Nc2cc(C(F)(F)F)ccc2Cl)cc(OC)c1OC,,22.4 µM (active)
Cc1cc(C2C(C#N)=C(N)OC3=C2C(=O)CC(C)(C)C3)c(C)s1 (stereo unspecified),,4.47 µM (active)
CC(=O)OC[C@H]1O[C@@H](O/N=C(\C)CCN2CCc3nc(-c4ccccc4)c(-c4ccccc4)cc3C2)[C@H](OC(C)=O)[C@@H](OC(C)=O)[C@H]1OC(C)=O,6.61% [at 11.4 µM] (inactive),
Oc1cc2c(cc1O)CN(C(=S)NCCc1ccc(Cl)cc1)CCC2,,0.316 µM (active)
Nc1ccc(S(=O)(=O)Nc2cnc3ccccc3n2)cc1,,inactive
Cc1ccc(OCCOCCn2ccnc2)c(Br)c1,,0.0158 µM (active)
CNc1ccnc(-c2ccccc2CN(C)C)n1,-8.21% (inactive),
CCNc1ncc2nc(-c3ccc(Cl)cc3)c(=O)n(Cc3cccc(OC)c3)c2n1,11.2% (inactive),
CC1(C)O[C@H]2C[C@@H]3[C@H]4CCC5=CC(=O)CC[C@@]5(C)[C@]4(F)[C@@H](O)C[C@@]3(C)[C@@]2(C(=O)CCl)O1,-28.9% [at 25.6 µM] (inactive),
CC(C)(C)N1C(=O)[C@H]2[C@@H]3[C@H](O)C=CC(=O)[C@H]3CC[C@H]2C1=O,23.7% [at 11.4 µM] (inactive),
Cc1cc(=O)[nH]c(-n2[nH]c3c(c2=O)CCCC3)n1,-22.6% (inactive),
COc1cccc(CNc2ccc(F)c(Cl)c2)c1O,,3.16 µM (active)
CN1CCN(c2ncc3nc(-c4cccc(C#N)c4)c(=O)n(CCC#N)c3n2)CC1,11.8% (inactive),
CCOC(=O)N/N=C1/C[C@@H](O)[C@@H](O)[C@@H]2[C@@H]3C(=O)N(Cc4ccc5c(c4)OCO5)C(=O)[C@H]3CC[C@H]12,-2.19% [at 11.4 µM] (inactive),
CC(=O)N1CCC2(CCCN(c3ccccc3)C2)CC1,,25.1 µM (active)
O=C(NNS(=O)(=O)c1ccc(Cl)cc1)C1CCN(Cc2ccccc2)CC1,-6.45% (inactive),
O=C(O)c1cc2cc(Cc3cccnc3)ccc2o1,34.7% (inactive),
C[C@@H](C(=O)Nc1ccc2ccccc2c1)[C@H]1C[C@]1(C)[C@H](NP(=O)(c1ccccc1)c1ccccc1)c1ccccc1,,10 µM (active)
CCOC(=O)c1ccc(N)cc1,-12.8% [at 25.6 µM] (inactive),
COCC(=O)N1CCC2(CCCN(c3cccc(-c4ccccc4)c3)C2)CC1,,15.8 µM (active)

SMILES,"activity, negative = inhibition",AC50
CC1CCN(c2ccc(S(=O)(=O)Nc3cc(C(=O)O)cc(C(=O)O)c3)cc2[N+](=O)[O-])CC1,,3.16 µM (active)
CCCC(=O)Nc1c2c(nn1-c1ccc(C)cc1C)CSC2,,8.91 µM (active)
NS(=O)(=O)c1cc2c(cc1Cl)NC(CSCc1ccccc1)=NS2(=O)=O,3.64% [at 25.6 µM] (inactive),
O=C(N/N=C/c1ccc(Cl)cc1Cl)Nc1ccccc1,,2.82 µM (active)
CCOC(=O)c1c(C)oc2c1cc(O)c1ccccc12,,3.55 µM (active)
O=C(O)Cc1cc(Cl)ccc1O,42.6% [at 11.4 µM] (inactive),
CC(=O)Nc1ccc(-c2cc(C(=O)O)c3cc4ccccc4cc3n2)cc1,9.44% [at 11.4 µM] (inactive),
C[C@@H](C(=O)NCc1cccc2ccccc12)[C@H]1C[C@]1(C)[C@H](NC(=O)OCc1ccccc1)c1ccccc1,,2.51 µM (active)
CN(C)CCCN1c2ccccc2Sc2cnccc21,34.5% [at 11.4 µM] (inactive),
CC(=O)Nc1ccc(S(=O)(=O)NC(CC(=O)NCCCN2CCOCC2)C(C)C)cc1 (stereo unspecified),-6.43% (inactive),
COc1ccc(-n2c(=O)c(C)nc3cnc(N(C)C)nc32)cc1,9.33% (inactive),
O=c1cnc2cnc(N3CCOCC3)nc2n1CCc1ccccc1,,0.1 µM (active)
O=C(c1ccc(S(=O)(=O)N2CCCCCC2)cc1)N1CCC(CN2C(=O)c3cccc4cccc(c34)C2=O)CC1,-9.18% (inactive),
CN(C)c1ncc2nc(-c3ccc(F)cc3)c(=O)n(Cc3cccs3)c2n1,4.17% (inactive),
COc1ccccc1CNc1ccnc(-c2ccccc2Cl)n1,,1.58 µM (active)
Cc1ccc(N(C(=O)c2csnn2)C(C(=O)NC(C)(C)C)c2cccs2)cc1 (stereo unspecified),,2.51 µM (active)
COc1ccc(-n2c(=O)c(CCc3ccccc3)nc3cnc(OC)nc32)cc1,,6.31 µM (active)
CCC/C=C(\CCC)C(NP(=O)(c1ccccc1)c1ccccc1)c1ccc(-c2ccccc2)cc1 (stereo unspecified),,7.94 µM (active)
COc1ccccc1-c1cc(N(C)Cc2ccco2)ncn1,,3.98 µM (active)
O=C(CSCc1cccc(Br)c1)N/N=C/c1ccc2c(c1)OCO2,,11.2 µM (active)
O=C(O)[C@@H](O)[C@@H](O)[C@@H](O[C@H]1O[C@@H](CO)[C@@H](O)[C@@H](O)[C@@H]1O)[C@@H](O)CO,12.8% [at 25.6 µM] (inactive),
Cc1nn(C(C)(C)C)c(OC(=O)c2ccco2)c1Sc1ccccc1,,7.08 µM (active)

# — PubChem BioAssay AID1851 (National Center for Advancing Translational Sciences (NCATS), 2009)
